Assay results from PubChem BioAssay AID2061305 (National Center for Advancing Translational Sciences (NCATS), 2025).
Inconclusive results are not listed. Active and inactive are the calls of the source. Calls come from the whole dose curve; as a rule, active = well fitted inhibition curve with a large enough effect; inconclusive = small, poorly fitted or top-dose-only effect; inactive = flat fitted curve, though single readings scatter. Where a SMILES comes first, the peptide text is derived from it. [ ]: non-standard residue; d: D form. Dolaproine = CO[C@@H]([C@@H]1CCCN1)[C@@H](C)C(=O)O; Dil = CC[C@H](C)[C@H](NC)[C@@H](CC(=O)O)OC; NMeV = CN[C@H](C(=O)O)C(C)C

Experiment: Identification of antibody-drug conjugate (ADC) payloads which are substrates of ATP-binding cassette drug efflux transporters: ABCB1-HeLa-KB-3-1 cell line
Conditions: KB-3-1 (HeLa derivative) viability, CellTiter-Glo, 48 h
Description: Antibody-drug conjugates (ADCs) feature an antibody recognizing a specific protein joined to a potent toxic payload. Numerous antibody-drug conjugates have received FDA approval; however, clinical resistance arises. Resistance mechanisms include decreased expression or mutation of the antibody target, impaired payload release, or increased expression of ATP-binding cassette (ABC) efflux transporters associated with multidrug resistance. We therefore sought to characterize the interaction of ABC multidrug transporters with ADC payloads. We performed a high-throughput screen with 27 common ADC payloads using cells lines expressing ABC transporters P-glycoprotein (P-gp, encoded by ABCB1) or ABCG2 (encoded by ABCG2). Confirmatory assays were also performed using cells transfected to express P-gp, ABCG2, or MRP1 (encoded by ABCC1). Several commonly used ADC payloads were substrates of P-gp, including calicheamicin gamma1, monomethyl auristatin E, DM1, and DM4. All the pyrrolobenzodiazepines tested - SJG136, SGD-1882, SG2057, and SG3199 - were substrates of P-gp, ABCG2, and MRP1. […] These findings highlight the risk of transporter-mediated resistance with certain ADC payloads and underscore the importance of selecting payloads that evade ABC transporter recognition in future ADC development.
HEK-293 cells were transfected with empty vector (pcDNA) or vector containing the human ABCB1 (MDR-19), ABCG2 (R-5), or ABCC1 gene (MRP1) and were maintained in EMEM with 2 mg/mL G418 added to maintain transporter expression. The HeLa derivative KB-3-1 and the P-gp overexpressing KB-8-5-11 subline were maintained in DMEM; KB-8-5-11 additionally received 100 ng/mL colchicine. H460 parental cells were obtained from the Division of Cancer Treatment and Diagnosis Tumor Repository, National Cancer Institute at Frederick, MD and were cultured in RPMI. The ABCG2 expressing subline H460 MX20 was generated by selecting H460 cells in 20 nM mitoxantrone. Media in all cases was supplemented with 10% FBS and 1% penicillin-streptomycin. We explored 27 common ADC payloads, in two orthogonal, paired cell line sets-a drug selected and transfected set for each transporter--to identify substrates of the ABC transporters P-gp and ABCG2. Compounds were sourced from Levena Biopharma (San Diego, CA), Selleck Chem (Houston, TX), ChemieTek (Indianapolis, IN), or Microsource Discovery Systems (Gaylordsville, CT). Screening was performed as previously described. Briefly, cells were plated at a density of 500 cells/well in 1536 well plates with compounds added using a 1536-head pin tool (Kalypsys, San Diego CA). Cells were incubated with cytotoxic drugs and processed with CellTiter Glo reagent (Promega, Madison, WI) to determine viability after 48 hours. P-gp substrates were identified by comparing compound activity between paired sets of low-expressing (sensitive) and over-expressing (resistant) cell lines.

| Structure (SMILES) | Potency |
| --- | --- |
| CC[C@H](C)[C@@H]([C@H](N)CC(=O)N1CCC[C@H]1[C@H](OC)[C@@H](C)C(=O)N[C@@H](Cc1ccccc1)c1nccs1)N(C)C(=O)[C@@H](NC(=O)[C@H](C(C)C)N(C)C)C(C)C | 0.0748 nM (active) |
| CC(C)(C)OC(=O)Nc1ccc2[nH]c(C(=O)N3C[C@@H](CCl)c4c3cc(O)c3ccccc43)cc2c1 | 5.9 nM (active) |
| CCN[C@H]1CO[C@@H](O[C@H]2[C@H](O[C@H]3C#C/C=C\C#C[C@]4(O)CC(=O)C(NC(=O)OC)=C3/C4=C\CSSSC)O[C@H](C)[C@@H](NO[C@H]3C[C@H](O)[C@H](SC(=O)c4c(C)c(I)c(O[C@@H]5O[C@@H](C)[C@H](O)[C@@H](OC)[C@H]5O)c(OC)c4OC)[C@@H](C)O3)[C@@H]2O)C[C@@H]1OC | 1.3 nM (active) |
| CCc1c2c(nc3ccc(O)cc13)-c1cc3c(c(=O)n1C2)COC(=O)[C@]3(O)CC | 472 nM (active) |
| CC[C@H](C)[C@@H]([C@H](N)CC(=O)N1CCC[C@H]1[C@H](OC)[C@@H](C)C(=O)N[C@@H](Cc1ccccc1)c1nccs1)N(C)C(=O)[C@@H](NC(=O)[C@@H](NC)C(C)C)C(C)C | 0.1 nM (active) |
| CCN(C(C)=O)[C@H]1CO[C@@H](O[C@H]2[C@H](O[C@H]3C#C/C=C\C#C[C@]4(O)CC(=O)C(NC(=O)OC)=C3/C4=C\CSSSC)O[C@H](C)[C@@H](NO[C@H]3C[C@H](O)[C@H](SC(=O)c4c(C)c(I)c(O[C@@H]5O[C@@H](C)[C@H](O)[C@@H](OC)[C@H]5O)c(OC)c4OC)[C@@H](C)O3)[C@@H]2O)C[C@@H]1OC | 8.4 nM (active) |
| COc1cccc2c1C(=O)c1c(O)c3c(c(O)c1C2=O)C[C@@](O)(C(=O)CO)C[C@@H]3O[C@H]1C[C@H]2[C@H](O[C@@H]3[C@@H](OC)OCCN32)[C@H](C)O1 | 0.3 nM (active) |
| CC[C@H](C)[C@@H]([C@@H](CC(=O)N1CCC[C@H]1[C@H](OC)[C@@H](C)C(=O)N[C@@H](Cc1ccccc1)C(=O)O)OC)N(C)C(=O)[C@@H](NC(=O)[C@@H](NC)C(C)C)C(C)C (H-[NMeV]V[Dil][Dolaproine]F-OH) | 66.6 nM (active) |
| CN(C)CCOc1ccc2[nH]c(C(=O)N3C[C@@H](CCl)c4c3cc(O)c3ccccc43)cc2c1 | 0.3 nM (active) |
| CC[C@]1(O)CC2CN(CCc3c([nH]c4ccccc34)[C@@](C(=O)OC)(c3cc4c(cc3OC)N(C)[C@H]3[C@@](O)(C(=O)OC)[C@H](OC(C)=O)[C@]5(CC)C=CCN6CC[C@]43[C@@H]65)C2)C1 (some centres undefined) | 6.7 nM (active) |
| COc1ccc(C2=CN3C(=O)c4cc(OC)c(OCCCOc5cc6c(cc5OC)C(=O)N5C=C(c7ccc(N)cc7)C[C@@H]5C=N6)cc4N=C[C@H]3C2)cc1 | 52.9 nM (active) |
| COc1cc2cc(c1Cl)N(C)C(=O)C[C@H](O)[C@]1(C)O[C@H]1[C@H](C)C1C[C@@](O)(NC(=O)O1)[C@H](OC)/C=C/C=C(\C)C2 | 4720 nM (active) |
| COC(=O)c1cc2c3c(cc(O)c2[nH]1)N(C(=O)c1cc2cc(OC)c(OC)c(OC)c2[nH]1)CC3CCl (centres undefined) | 0.5 nM (active) |
| COc1cccc2c1C(=O)c1c(O)c3c(c(O)c1C2=O)C[C@@](O)(C(=O)CO)C[C@@H]3O[C@H]1C[C@H](N)[C@H](O)[C@H](C)O1 | 236 nM (active) |
